What all share (assay): NCI-60 one-dose screen, 48 h (100 = growth as untreated, 0 = no growth, -100 = all killed)
Assay [1] deals with SK-MEL-2 melanoma. To be noted: 10 µM unless noted.
Assay [2] concerns EKVX NSCLC. To be noted: 10 µM unless noted.
Assay [3] relates to SN12C renal. To be noted: 10 µM unless noted.
For assay [4], the system named is UO-31 renal. The note with it: 10 µM unless noted.
The subject of assay [5] is ACHN renal. The note with it: 10 µM unless noted.
Assay [6] relates to A498 renal. To be noted: 10 µM unless noted.
Assay [7] relates to CCRF-CEM leukemia. To be noted: 10 µM unless noted.
Assay [8] deals with MOLT-4 leukemia. To be noted: 10 µM unless noted.
Assay [9] has as its system SR leukemia. To be noted: 10 µM unless noted.
In assay [10] the test system is RPMI-8226 leukemia. To be noted: 10 µM unless noted.
For assay [11], the system named is OVCAR-8 ovarian. To be noted: 10 µM unless noted.
In assay [12] the test system is OVCAR-5 ovarian. To be noted: 10 µM unless noted.
Assay [13] relates to OVCAR-4 ovarian. The note with it: 10 µM unless noted.
Assay [14] relates to SK-OV-3 ovarian. The note with it: 10 µM unless noted.
Assay [15] has as its system IGROV1 ovarian. The note with it: 10 µM unless noted.
Assay [16] relates to OVCAR-3 ovarian. To be noted: 10 µM unless noted.
The test system of assay [17] is HS 578T breast. To be noted: 10 µM unless noted.
The subject of assay [18] is NCI/ADR-RES ovarian. To be noted: 10 µM unless noted.
Assay [19] deals with CAKI-1 renal. To be noted: 10 µM.
The test system of assay [20] is TK-10 renal. To be noted: 10 µM unless noted.

About 83,000 compounds went through this panel and 20% of them were active in at least one assay; those are over-represented in the sample as a whole.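 Method: cells in 96-well plates; compound added at one concentration; 48 h incubation; percent growth measured; values under 10 scored active.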 Unmarked numbers belong to inactive results. Active and inactive are the calls of the source.

Take `COc1cc([C@H]2OC[C@H]3[C@@H]2CO[C@@H]3c2ccc(O)c(OC)c2)ccc1O`: the growth in assay [1] is 95.3%; in [2], 80.3%; in assay [3] it was 74.6%; in assay [4], 83.1%; in assay [5] it was 93.5%; in assay [6], 112%. The growth is 94.2% in assay [7]; 109% in assay [8]; 67.3% in assay [9]; 72.1% in assay [10]; 84.2% in assay [11]; 86.6% in assay [12]. The growth is 96.6% in assay [13]; 69% in assay [14]; 69.9% in assay [15]; 96.8% in assay [16]; 107% in assay [17]; 85.7% in assay [18].

As for `C#C[C@]1(O)CC[C@H]2[C@@H]3CC=C4c5sc(Nc6cccc(C)n6)nc5CC[C@]4(C)[C@H]3CC[C@@]21C`, the growth was -9.35% (active) in assay [1]; 8.96% (active) in assay [2]; 56.4% in [3]; -15.4% (active) in [4]; 33.1% in assay [5]; 2.65% (active) in assay [19]. Moreover, the growth is -29.2% (active) in assay [6]; 2.04% (active) in assay [7]; -25.2% (active) in [8]; -25% (active) in [9]; -33.2% (active) in assay [10]; 39% in [11]. Moreover, the growth is 56.4% in assay [12]; 56.6% in assay [13]; -7.51% (active) in assay [14]; 45.5% in assay [15]; -15.8% (active) in assay [17]; 38.5% in assay [18].

As to `CC(C)=CCc1c(O)c(CC=C(C)C)c2c(c1O)C(=O)C1=C[C@@H]3C[C@H]4C(C)(C)O[C@@](C/C=C(\C)C(=O)O)(C3=O)[C@@]14O2`, the growth in assay [1] was -53% (active); in assay [2], -3.05% (active); in [3], 12.3%; in assay [4] it was -30.9% (active); in assay [5], -0.932% (active); in assay [6], -31.6% (active). The growth was 1.76% (active) in [7]; 1.93% (active) in [8]; -4.41% (active) in assay [9]; -23.1% (active) in assay [10]; 10.1% in assay [11]; 8.41% (active) in assay [12]. Further, the growth in assay [13] was 33.2%; in [14] it was 42.4%; in assay [15], -21.8% (active); in assay [16], -55% (active); in assay [17] it was 27.7%; in assay [18], 10.7%.

Turning to `C#CCOc1ccc(/C=N/Nc2nc(-c3cc4cc(Br)cc(Br)c4oc3=O)cs2)cc1`, the growth in assay [1] is 109%; in assay [2], 92.2%; in [3], 92.1%; in assay [4] it was 88.5%; in assay [5], 98.8%; in assay [19], 88.1%. The growth is 85.4% in [6]; 94.4% in assay [7]; 62.8% in assay [8]; 71% in assay [9]; 97.1% in assay [10]; 100% in assay [11]. Further, the growth in assay [12] was 102%; in [13], 83.1%; in assay [14] it was 104%; in assay [15] it was 98.9%; in assay [17], 91.3%; in assay [18], 94.9%.

Consider `C=C1C(=O)O[C@@H]2C[C@@H](C)[C@H](OC)CC(=O)[C@](C)(OC(C)=O)C[C@H](OC(=O)/C(C)=C\C)[C@@H]12`, for which the growth is 87.5% in assay [1]; 83.9% in assay [2]; 72.4% in [4]; 55.9% in assay [20]; 5.58% (active) in [5]; 41.3% in [19]. For the same compound, the growth in assay [6] was 150%; in [7] it was -12.7% (active); in assay [8], 38.1%; in assay [9], 1.2% (active); in assay [10] it was 68.3%; in [11] it was 59%. Besides, the growth in assay [12] was 115%; in assay [13], 82.3%; in [14] it was 96.8%; in assay [15] it was 90.1%; in assay [16], 21.4%; in assay [17], 103%. Also, the growth in [18] was 100%.

In the case of `COc1ccc(-c2ccc3c4c(cccc24)C(=O)N(N2C(=O)c4cccc5cccc(c45)C2=O)C3=O)cc1`, the growth was 111% in [1]; 89.4% in [2]; 105% in assay [3]; 68.6% in assay [4]; 96.3% in assay [5]; 75.2% in assay [19]. Moreover, the growth is 100% in assay [6]; 96.8% in [7]; 101% in [8]; 95.3% in [9]; 29.4% in assay [10]; 100% in [11]. For the same compound, the growth in [12] is 101%; in assay [13] it was 97.5%; in [14] it was 100%; in assay [15] it was 92.4%; in assay [17] it was 101%; in assay [18], 98.2%.

Turning to `O=C1CC2(CCOCC2)Oc2ncccc21`, the growth in assay [1] was 95.9%; in assay [2] it was 93.5%; in [3] it was 33.1%; in [4] it was 101%; in assay [5], 36.3%; in assay [19] it was 94.2%. Besides, the growth in assay [6] is 99.6%; in assay [7] it was 0.712% (active); in [8], 13.5%; in assay [9] it was 15%; in assay [10], 5.53% (active); in assay [11], 90.9%. Also, the growth is 52.6% in [12]; 102% in assay [13]; 120% in assay [14]; -54.4% (active) in [16]; 95.2% in assay [17]; 104% in [18].

The values are drawn from PubChem BioAssay (NCI).
